In PubChem BioAssay (EPA / NIEHS):
“And” between values parts separate entries of the source, which are not always exact repeats. Equal values may be shown once. Where a structure was tested more than once in an assay, its records may differ in their call. The source made the active and inactive calls. How the source made its calls: active means hit-call score of the fitted dose curve at least 0.9, where 1 is the maximum; inactive means score below 0.9.

Read-out: Interleukin-1 alpha (IL1a), IL1A (gene 3552)
Assay: BSK_LPS_IL1a: BioMAP Diversity Plus: LPS Assay for Interleukin-1 alpha (IL1a) Biomarker Activity (AID 2283080)
Details: primary human HUVEC with PBMC; actives raise or lower the signal
Procedure, shortened: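 Primary human HUVEC and PBMC co-culture stimulated with LPS is dosed and harvested at 24 h. Both increases and decreases in ELISA-measured IL-1a are scored relative to DMSO.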
For `CCOC(=O)NCCOc1ccc(Oc2ccccc2)cc1`, the outcome was “inactive”. In the case of `CCNc1nc(N)nc(Cl)n1`, the outcome is reported as “inactive”. With `COc1c(Cl)ccc(Cl)c1C(=O)O` the outcome was “inactive”. For `C[C@]12C[C@H](O)[C@H]3[C@@H](CCC4=CC(=O)CC[C@@]43C)[C@@H]1CC[C@@H]2C(=O)CO`, the outcome was “inactive”. With `CC(=O)[C@H]1CC[C@H]2[C@@H]3CCC4=CC(=O)CC[C@]4(C)[C@H]3CC[C@]12C` the outcome was “inactive”. For `O=C(c1ccccc1)C1CCCCC1`, the outcome was “inactive”.

Read-out: Monocyte Chemoattractant Protein-1 (MCP1), CCL2 (gene 6347)
Assay: BSK_LPS_MCP1: BioMAP Diversity Plus: LPS Assay for Monocyte Chemoattractant Protein-1 (MCP1) Biomarker Activity (AID 2283081);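 on AC50: secreted MCP-1 protein quantified by ELISA in culture supernatant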
Details: primary human HUVEC with PBMC; actives raise or lower the signal
Procedure, shortened: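 Values derive from bidirectional fitting against DMSO of ELISA-measured MCP-1 in a human primary endothelial and mononuclear cell co-culture, 24 h after chemical addition under LPS activation.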
In the case of `CCOC(=O)C(C)Oc1ccc(Oc2cnc3cc(Cl)ccc3n2)cc1` (stereo unspecified), the outcome is reported as “inactive”. In the case of `C#C[C@]1(O)CC[C@H]2[C@@H]3CCC4=CC(=O)CC[C@@H]4[C@H]3CC[C@@]21CC`, the outcome is reported as “inactive”. For `CC(C)(c1ccc(O)cc1)c1ccc(O)cc1`, the outcome was “inactive”. In the case of `COC(=O)c1ccccc1S(=O)(=O)NC(=O)Nc1nc(OC(F)F)cc(OC(F)F)n1`, the outcome is reported as “inactive”. For `S=C(S)NCCNC(=S)S.[Mn+2].[S-]C([S-])=NCCN=C([S-])[S-].[Zn+2]`, the outcome was “inactive”. For `CCC(O)=C1C(=O)CC(C(=O)O)CC1=O` (stereo unspecified), the outcome was “inactive”. In the case of `CCCCCOC(=O)COc1cc(N2C(=O)C3=C(CCCC3)C2=O)c(F)cc1Cl`, the outcome is reported as “inactive”. With `CCOC(=O)c1ccc(O)cc1` the outcome was “inactive”. With `CCCCC(CC)COC(=O)c1ccccc1C(=O)O` (stereo unspecified) the outcome was “inactive”. For `CCOC(=O)NCCOc1ccc(Oc2ccccc2)cc1`, the AC50 was 14.4 µM (active). In the case of `CCC(C)OC(=O)N1CCCCC1CCO` (stereo unspecified), the outcome is reported as “inactive”. In the case of `CCNc1nc(N)nc(Cl)n1`, the outcome is reported as “inactive”. For `COC(=O)c1ccccc1C(=O)O`, the outcome was “inactive”. With `COC(=O)c1cccc(C)c1S(=O)(=O)NC(=O)Nc1nc(OCC(F)(F)F)nc(N(C)C)n1` the outcome was “inactive”. In the case of `O=C(O)C1(C(=O)Nc2ccc(Cl)cc2Cl)CC1`, the outcome is reported as “inactive”. For `Oc1ccc(C(c2ccc(O)cc2)C(Cl)(Cl)Cl)cc1`, the AC50 was 33.9 µM (active). In the case of `N[C@@H](Cc1cc(I)c(Oc2ccc(O)c(I)c2)c(I)c1)C(=O)O`, the outcome is reported as “inactive”. With `COc1c(Cl)ccc(Cl)c1C(=O)O` the outcome was “inactive”. For `N#CSCSc1nc2ccccc2s1`, the AC50 was 6.17 µM (active) and 6.23 µM (active). In the case of `CCN(Cc1c(F)cccc1Cl)c1c([N+](=O)[O-])cc(C(F)(F)F)cc1[N+](=O)[O-]`, the outcome is reported as “inactive”. For `O=C(O)c1ccccc1`, the outcome was “inactive”. For `Cc1nn(C)c(Oc2ccccc2)c1C=NOCc1ccc(C(=O)OC(C)(C)C)cc1`, the AC50 was 17.5 µM (active). With `C[C@]12C[C@H](O)[C@H]3[C@@H](CCC4=CC(=O)CC[C@@]43C)[C@@H]1CC[C@@H]2C(=O)CO` the outcome was “inactive”. With `CC(=O)[C@H]1CC[C@H]2[C@@H]3CCC4=CC(=O)CC[C@]4(C)[C@H]3CC[C@]12C` the AC50 was 25 µM (active). With `CCCCC(CC)CN1C(=O)C2C3C=CC(C3)C2C1=O` (stereo unspecified) the outcome was “inactive”. In the case of `O=C(c1ccccc1)C1CCCCC1`, the outcome is reported as “inactive”. For `CCCN(CCC)C(=O)SCC`, the outcome was “inactive”. For `CCCOC(=O)c1ccc(C(=O)OCCC)nc1`, the AC50 was 1.84 µM (active). For `CCCOC(=O)NCCCN(C)C`, the outcome was “inactive”.

Read-out: not listed separately
Assay: BSK_LPS_PGE2: BioMAP Diversity Plus: LPS Assay for Prostaglandin E2 (PGE2) Biomarker Activity (AID 2283082);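 on AC50: secreted prostaglandin E2 measured by ELISA in LPS-stimulated co-culture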
Details: primary human HUVEC with PBMC; actives raise or lower the signal
Procedure, shortened: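 LPS-activated HUVEC/PBMC co-culture; cmpd dosed, 24 h; PGE2 by ELISA; bidirectional fit vs DMSO; SRB (0.1%, TCA-fixed, 560 nm) in parallel plates for overt cytotox.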
For `CCOC(=O)C(C)Oc1ccc(Oc2cnc3cc(Cl)ccc3n2)cc1` (stereo unspecified), the AC50 was 13.1 µM (active). In the case of `C#C[C@]1(O)CC[C@H]2[C@@H]3CCC4=CC(=O)CC[C@@H]4[C@H]3CC[C@@]21CC`, the AC50 is reported as 2.43 µM (active). With `CC(C)(c1ccc(O)cc1)c1ccc(O)cc1` the AC50 was 16.6 µM (active) and 10.3 µM (active) and 11.1 µM (active) and the outcome was “inactive”. In the case of `COC(=O)c1ccccc1S(=O)(=O)NC(=O)Nc1nc(OC(F)F)cc(OC(F)F)n1`, the outcome is reported as “inactive”. For `S=C(S)NCCNC(=S)S.[Mn+2].[S-]C([S-])=NCCN=C([S-])[S-].[Zn+2]`, the outcome was “inactive”. With `CCC(O)=C1C(=O)CC(C(=O)O)CC1=O` (stereo unspecified) the outcome was “inactive”. With `CCCCCOC(=O)COc1cc(N2C(=O)C3=C(CCCC3)C2=O)c(F)cc1Cl` the outcome was “inactive”. With `CCOC(=O)c1ccc(O)cc1` the outcome was “inactive”. In the case of `CCCCC(CC)COC(=O)c1ccccc1C(=O)O` (stereo unspecified), the outcome is reported as “inactive”. In the case of `CCOC(=O)NCCOc1ccc(Oc2ccccc2)cc1`, the outcome is reported as “inactive”. With `CCC(C)OC(=O)N1CCCCC1CCO` (stereo unspecified) the outcome was “inactive”. For `CCNc1nc(N)nc(Cl)n1`, the outcome was “inactive”. In the case of `COC(=O)c1ccccc1C(=O)O`, the outcome is reported as “inactive”. In the case of `COC(=O)c1cccc(C)c1S(=O)(=O)NC(=O)Nc1nc(OCC(F)(F)F)nc(N(C)C)n1`, the outcome is reported as “inactive”. For `O=C(O)C1(C(=O)Nc2ccc(Cl)cc2Cl)CC1`, the AC50 was 7.72 µM (active). In the case of `Oc1ccc(C(c2ccc(O)cc2)C(Cl)(Cl)Cl)cc1`, the AC50 is reported as 29.3 µM (active). With `N[C@@H](Cc1cc(I)c(Oc2ccc(O)c(I)c2)c(I)c1)C(=O)O` the outcome was “inactive”. For `COc1c(Cl)ccc(Cl)c1C(=O)O`, the outcome was “inactive”. In the case of `CC(C)CCCCCCc1ccc(O)cc1`, the AC50 is reported as 6.36 µM (active). In the case of `N#CSCSc1nc2ccccc2s1`, the AC50 is reported as 1.9 µM (active) and 2.28 µM (active). For `CCN(Cc1c(F)cccc1Cl)c1c([N+](=O)[O-])cc(C(F)(F)F)cc1[N+](=O)[O-]`, the outcome was “inactive”. With `O=C(O)c1ccccc1` the outcome was “inactive”. In the case of `Cc1nn(C)c(Oc2ccccc2)c1C=NOCc1ccc(C(=O)OC(C)(C)C)cc1`, the AC50 is reported as 1.11 µM (active). For `C[C@]12C[C@H](O)[C@H]3[C@@H](CCC4=CC(=O)CC[C@@]43C)[C@@H]1CC[C@@H]2C(=O)CO`, the outcome was “inactive”. In the case of `CC(=O)[C@H]1CC[C@H]2[C@@H]3CCC4=CC(=O)CC[C@]4(C)[C@H]3CC[C@]12C`, the outcome is reported as “inactive”. For `CCCCC(CC)CN1C(=O)C2C3C=CC(C3)C2C1=O` (stereo unspecified), the outcome was “inactive”. For `O=C(c1ccccc1)C1CCCCC1`, the outcome was “inactive”. With `CCCN(CCC)C(=O)SCC` the outcome was “inactive”. For `CCCOC(=O)c1ccc(C(=O)OCCC)nc1`, the outcome was “inactive”. For `CCCOC(=O)NCCCN(C)C`, the outcome was “inactive”.
